TDP1 cell CPT – qHTS for Inhibitors of human tyrosyl-DNA phosphodiesterase 1 (TDP1): qHTS in cells in presence of CPT | 420,000 tested, 12% active | Potency, µM (series often up to 46.2 µM), most hits filed as inhibitors | chicken DT40 Tdp1-/-;hTDP1 cells + 20 nM CPT, ATP luminescence, 48 h; also: nearly all actives have a fitted effect of over 55% in size
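Chicken DT40 Tdp1-/- cells stably complemented with human TDP1 were seeded at 400 cells/well in medium containing 20 nM camptothecin, exposed to pin-transferred compounds, and grown at 37 °C for at least 48 hr. Viability was read as ATP luminescence.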
HT1080-NT tox – qHTS for induction of synthetic lethality in tumor cells producing 2HG: qHTS for the HT-1080-NT fibrosarcoma cell line | 360,000 tested, 1.6% active | Potency, µM (highest dose often 46.1 µM), usual class: cytotoxic | AID 686970, 2013 | HT-1080-NT fibrosarcoma viability, CellTiter-Glo ATP luminescence, 48 h;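 also: NT is the 2HG producing partner of a matched IDH1 knockdown line; nearly all actives have a fitted effect of over 55% in size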
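Read-out is CellTiter-Glo luminescence after 10 minutes at room temperature, following 48 hours' compound treatment of HT-1080-NT cells (750 cells/well, RPMI, 5% FBS, 37 degrees C).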
DT40 TDP1 no CPT – qHTS for Inhibitors of human tyrosyl-DNA phosphodiesterase 1 (TDP1): qHTS in cells in absence of CPT | DT40 Tdp1-/- hTDP1 cells, no CPT, ATP luminescence, 48 h | Potency, µM (titrated, usually from 46.2 µM), most hits filed as inhibitors | 420,000 tested, 15% active | AID 686978, 2013; also: nearly all actives have a fitted effect of over 55% in size
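Cells were dispensed at 400 per well, compounds added by pin tool, plates incubated ≥48 hr at 37 °C, then CellTiter-Glo added for 30 min at room temperature before luminescence reading. Line: DT40 Tdp1-/- complemented with hTDP1; camptothecin omitted.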
HT1080 IDH1KD tx – qHTS for induction of synthetic lethality in tumor cells producing 2HG: qHTS for the HT-1080-IDH1KD cell line; HT-1080 IDH1 knockdown viability, ATP luminescence, 48 h; Potency, µM (doses to about 46.1 µM), usual class: cytotoxic; 360,000 tested, 2% active; AID 686971, 2013
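Using the IDH1-knockdown HT-1080 line run in the same batch and compound series as the NT line, viability after 48 h at 37 °C was determined by CellTiter-Glo luminescence and expressed as % activity.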
IL1B secr inh – qHTS for Inhibitors of Inflammasome Signaling: IL-1-beta AlphaLISA Primary Screen | THP-1 LPS/ATP IL-1B secretion, AlphaLISA, 16 h; active compounds read low | activity change, % at 57.5 µM | 360,000 tested, 4.7% active | AID 743279, 2014; in the data active = activity change below about -50%; inconclusive = mostly about -30% to -49%
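Secreted IL-1B measured by AlphaLISA bead assay after 16 h compound exposure of THP-1 cells; compounds (final up to 57.5 uM) added 1 h before LPS (250 ng/mL) and ATP (1.25 mM) stimulation; lower signal means less secretion.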
ALOX12 inh – Primary qHTS assay for inhibitors of human arachidonate 12S-lipoxygenase (ALOX12): Round 2; Polyunsaturated fatty acid lipoxygenase ALOX12 (Homo sapiens), P18054; 580,000 tested, 1.1% active; purified 12hLO, xylenol orange hydroperoxide absorbance; AID 1671190, 2021; Potency, µM (highest dose often 108 µM), most hits filed as inhibitors
Target sequence (P18054 whole entry, looked up): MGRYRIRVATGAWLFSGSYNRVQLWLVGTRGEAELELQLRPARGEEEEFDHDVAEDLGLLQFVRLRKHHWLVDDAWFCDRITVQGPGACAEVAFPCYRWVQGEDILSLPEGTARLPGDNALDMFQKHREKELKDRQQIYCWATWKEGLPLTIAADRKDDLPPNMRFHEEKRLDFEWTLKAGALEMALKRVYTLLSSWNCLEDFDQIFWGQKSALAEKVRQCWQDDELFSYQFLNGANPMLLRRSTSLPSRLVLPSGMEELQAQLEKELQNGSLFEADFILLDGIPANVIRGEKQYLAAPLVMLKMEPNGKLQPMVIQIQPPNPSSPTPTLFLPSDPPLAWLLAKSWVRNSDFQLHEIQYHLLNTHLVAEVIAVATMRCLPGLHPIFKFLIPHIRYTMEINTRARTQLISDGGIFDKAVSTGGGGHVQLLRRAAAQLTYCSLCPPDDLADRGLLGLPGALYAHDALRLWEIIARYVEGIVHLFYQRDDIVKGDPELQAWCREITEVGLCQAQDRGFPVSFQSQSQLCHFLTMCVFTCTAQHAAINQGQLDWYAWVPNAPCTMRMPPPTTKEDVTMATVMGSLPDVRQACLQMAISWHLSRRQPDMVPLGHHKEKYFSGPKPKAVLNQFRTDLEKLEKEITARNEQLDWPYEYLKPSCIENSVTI
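Purified human 12hLO (150 nM final) in 25 mM Hepes, 0.01% Triton X-100, pH 7.0 was preincubated 15 min at room temperature with compound. Then 40 uM arachidonic acid was added, 30 min. Hydroperoxide was read by Fe-XO absorbance ratio 573/405 nm.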
Of the large screens only hits and unclear results are named; the others gave an inactive call. The sample as a whole holds a higher share of hits than the screen did. Unless noted, calls follow the shape of the dose curve; as a rule, active = well fitted curve in the direction sought with a large enough effect; inconclusive = small, poorly fitted or top-dose-only effect, or another doubt; inactive = no such curve, though single readings can be large; an effect the other way counts as inactive or inconclusive.

Cc1cc(S(=O)(=O)N2CCCC(N(C)CCc3ccccn3)C2)c(C)cc1Cl (centres undefined)	TDP1 cell CPT 21µM, DT40 TDP1 no CPT 21µM, IL1B secr inh inconclusive, ALOX12 inh inconclusive
CN(C)c1ccc(/C=C2\SC(=S)N(Nc3ncc(C(F)(F)F)cc3Cl)C2=O)cc1	TDP1 cell CPT 8.2µM, HT1080-NT tox inconclusive, DT40 TDP1 no CPT 8.2µM, HT1080 IDH1KD tx inconclusive
COc1cc(/C=N/O)ccc1OC(C)C	none (no result: TDP1 cell CPT, HT1080-NT tox, DT40 TDP1 no CPT, HT1080 IDH1KD tx, IL1B secr inh)
O=C(c1cn[nH]c1)N1CCC(c2nc(CCOCC3CC3)no2)C1 (centres undefined)	none (no result: TDP1 cell CPT, HT1080-NT tox, DT40 TDP1 no CPT, HT1080 IDH1KD tx, IL1B secr inh)
COc1ccc(OC)c(NC(=O)C2CC(=O)Nc3c(-c4ccccc4OC)cnn32)c1 (centres undefined)	none (no result: TDP1 cell CPT, HT1080-NT tox, DT40 TDP1 no CPT, HT1080 IDH1KD tx, IL1B secr inh)
CC(C)N1CCc2c(sc(NC(=O)c3ccc(S(=O)(=O)N4CCOCC4)cc3)c2C#N)C1	TDP1 cell CPT 23µM, DT40 TDP1 no CPT 21µM (no result: ALOX12 inh)
Cc1ccccc1OCC(=O)Nc1nnc(-c2ccncc2)s1	ALOX12 inh inconclusive
FC(F)(F)c1cccc(-n2nnnc2C2(N3CCOCC3)CCCC2)c1	none (no result: TDP1 cell CPT, HT1080-NT tox, DT40 TDP1 no CPT, HT1080 IDH1KD tx, IL1B secr inh)
CN(Cc1ccccc1)C(=O)c1cc2c(s1)-c1ccc(Cl)cc1SC2	TDP1 cell CPT inconclusive, DT40 TDP1 no CPT 23µM (no result: HT1080-NT tox, HT1080 IDH1KD tx, IL1B secr inh)
O=C(COC(=O)c1cccc(NS(=O)(=O)c2ccc(F)c(F)c2)c1)NC(=O)NC1CCCCC1	TDP1 cell CPT inconclusive, HT1080-NT tox inconclusive, DT40 TDP1 no CPT 16µM, HT1080 IDH1KD tx inconclusive
CC(C)CN(C(=O)CCCSc1nc2ccccc2[nH]1)c1c(N)n(Cc2ccccc2)c(=O)[nH]c1=O	IL1B secr inh -102
O=S(=O)(c1cccc2c(S(=O)(=O)N3CCCC3)cccc12)N1CCCC1	TDP1 cell CPT inconclusive, DT40 TDP1 no CPT 16µM
N#Cc1cccc(Nc2c3c(nc4ccc(Cl)cc24)CCC3)c1	none (no result: TDP1 cell CPT, HT1080-NT tox, DT40 TDP1 no CPT, HT1080 IDH1KD tx, IL1B secr inh)
C=CCN1C(=O)/C(=C/c2ccc(-c3ccc(F)cc3)o2)SC1=S	ALOX12 inh 44.7µM
Cc1cc(C)c(NC(=O)CCN2CCN(Cc3ccccc3)CC2)c(C)c1	TDP1 cell CPT inconclusive, DT40 TDP1 no CPT 16µM
CCN(CC)C1CCOC2(CCN(C(=O)C3CC3)CC2)C1 (centres undefined)	none (no result: TDP1 cell CPT, HT1080-NT tox, DT40 TDP1 no CPT, HT1080 IDH1KD tx, IL1B secr inh)
NC(=O)c1ccsc1NC(=O)COC(=O)c1c(F)cccc1Cl	TDP1 cell CPT inconclusive, DT40 TDP1 no CPT 8.2µM
COc1ccc(C(=O)N[C@H]2C[C@@H]3CC[C@H]2C3)cc1OC	none (no result: TDP1 cell CPT, HT1080-NT tox, DT40 TDP1 no CPT, HT1080 IDH1KD tx, IL1B secr inh)
COc1cccc(-n2cc(C(=O)NCCc3cccc(C)c3)c3ccccc3c2=O)c1	TDP1 cell CPT inconclusive, DT40 TDP1 no CPT 18µM (no result: HT1080-NT tox, HT1080 IDH1KD tx, IL1B secr inh)
COc1ccc(-c2c(C)nn(-c3ccccc3)c2N)cc1OC	none
O=C(CSC1=Nc2ccccc2C2=NC(Cc3ccccc3)C(=O)N12)Nc1cccc(Cl)c1 (centres undefined)	TDP1 cell CPT 16.4µM, DT40 TDP1 no CPT 25.9µM, ALOX12 inh inconclusive (no result: HT1080-NT tox, HT1080 IDH1KD tx, IL1B secr inh)
CCn1c2ccccc2c2nnc(SCC(=O)N3CC(C)OC(C)C3)nc21 (centres undefined)	TDP1 cell CPT inconclusive, DT40 TDP1 no CPT 16.4µM
CCc1nc(SCc2cc(=O)c3cc(C)ccc3[nH]2)n[nH]1	none (no result: HT1080-NT tox, HT1080 IDH1KD tx, IL1B secr inh)
CC(=O)Nc1ccc(C=NNC(=O)c2ccc(NS(=O)(=O)c3cccs3)cc2)cc1	none
CCCCCCCn1c2c(c(=N)c3c1CCC3)CCCC2	TDP1 cell CPT 0.41µM, HT1080-NT tox 9.2µM, DT40 TDP1 no CPT 0.33µM, HT1080 IDH1KD tx 7.3µM, ALOX12 inh inconclusive
COc1ccc(N2Cc3c(ncnc3N3CCC(O)CC3)N(C)CC2=O)cc1	none (no result: TDP1 cell CPT, HT1080-NT tox, DT40 TDP1 no CPT, HT1080 IDH1KD tx, IL1B secr inh)
O=C(CCS(=O)(=O)c1ccc(F)cc1)Nc1ccc(OC(F)F)c(Cl)c1	none (no result: TDP1 cell CPT, HT1080-NT tox, DT40 TDP1 no CPT, HT1080 IDH1KD tx, IL1B secr inh)
Cc1cccc(CN(CC(=O)N/N=C/c2ccco2)S(=O)(=O)c2ccc(Cl)cc2)c1	TDP1 cell CPT inconclusive, DT40 TDP1 no CPT inconclusive, ALOX12 inh inconclusive
CC(=O)c1c(C)[nH]c(C(=O)Nc2cccc(C#N)c2)c1C	DT40 TDP1 no CPT 16µM
CCOC(=O)c1sc(NC(=O)CSc2n[nH]c(-c3ccncc3)n2)c(C#N)c1C	TDP1 cell CPT inconclusive, HT1080-NT tox inconclusive, DT40 TDP1 no CPT inconclusive, HT1080 IDH1KD tx inconclusive
CC(OC(=O)c1cc(=O)[nH]c2ccccc12)C(=O)Nc1cccc2ccccc12 (centres undefined)	none (no result: TDP1 cell CPT, HT1080-NT tox, DT40 TDP1 no CPT, HT1080 IDH1KD tx, IL1B secr inh)
CC1C(=O)N(Cc2ncc(-c3ccccc3)o2)C(=O)N1c1ccc(F)cc1 (centres undefined)	none (no result: TDP1 cell CPT, HT1080-NT tox, DT40 TDP1 no CPT, HT1080 IDH1KD tx, IL1B secr inh)
Cc1ccc(Cn2c(C)c(CNC(C)c3ccccc3)c(C(=O)O)c2C)cc1 (centres undefined)	TDP1 cell CPT inconclusive, DT40 TDP1 no CPT 26µM (no result: HT1080-NT tox, HT1080 IDH1KD tx, IL1B secr inh)

Bioassay records (PubChem)
